# Assay results reported in the supplement of paper PMC11001985.
# Compound: C#CCNC(=O)CCSSCCC(=O)NCCc1ccc(C=O)c(C=O)c1
# Assay: lysine labeling ratio R10:1 (500 µM / 50 µM probe), SILAC-ABPP in living cells; higher = lower intrinsic lysine reactivity toward the probe, active = 2 or less
# Settings: HeLa; probe concentrations 500 vs 50 µM
# Outline: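 An alkyne-tagged lysine probe with a disulfide linker labelled living HeLa cells in PBS at room temperature at either 50 µM or 500 µM, using SILAC light and heavy cells in forward and reverse label swaps. Lysates were mixed, clicked to biotin-azide, trypsin-digested, enriched on neutravidin, DTT-released, alkylated and measured by LC-MS/MS on a TIMS-TOF Pro. Each lysine's R is the filtered median high-probe/low-probe MS1 peptide ratio, combined as the median over forward and reverse replicates, with 20 as the upper limit.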
# Sequence of UniProt P11021 (P11021 whole entry): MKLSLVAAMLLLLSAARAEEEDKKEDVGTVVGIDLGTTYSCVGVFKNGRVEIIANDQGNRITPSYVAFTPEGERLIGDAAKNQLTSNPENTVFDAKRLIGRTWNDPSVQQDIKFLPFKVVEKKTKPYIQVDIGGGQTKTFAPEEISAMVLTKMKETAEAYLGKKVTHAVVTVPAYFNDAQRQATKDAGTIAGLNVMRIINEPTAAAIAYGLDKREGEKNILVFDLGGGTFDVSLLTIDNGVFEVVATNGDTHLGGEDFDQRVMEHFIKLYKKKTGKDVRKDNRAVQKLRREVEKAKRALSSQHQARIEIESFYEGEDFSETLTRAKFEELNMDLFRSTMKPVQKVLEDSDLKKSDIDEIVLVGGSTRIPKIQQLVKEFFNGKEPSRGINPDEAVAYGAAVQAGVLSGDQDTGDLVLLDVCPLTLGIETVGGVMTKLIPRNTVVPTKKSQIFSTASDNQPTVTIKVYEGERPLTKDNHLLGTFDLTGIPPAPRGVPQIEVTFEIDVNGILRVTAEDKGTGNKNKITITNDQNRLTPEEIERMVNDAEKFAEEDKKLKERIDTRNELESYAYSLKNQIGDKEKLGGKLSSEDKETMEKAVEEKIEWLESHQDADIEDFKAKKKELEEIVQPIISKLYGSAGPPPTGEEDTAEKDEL
# Sequence of UniProt P38646 (P38646 whole entry): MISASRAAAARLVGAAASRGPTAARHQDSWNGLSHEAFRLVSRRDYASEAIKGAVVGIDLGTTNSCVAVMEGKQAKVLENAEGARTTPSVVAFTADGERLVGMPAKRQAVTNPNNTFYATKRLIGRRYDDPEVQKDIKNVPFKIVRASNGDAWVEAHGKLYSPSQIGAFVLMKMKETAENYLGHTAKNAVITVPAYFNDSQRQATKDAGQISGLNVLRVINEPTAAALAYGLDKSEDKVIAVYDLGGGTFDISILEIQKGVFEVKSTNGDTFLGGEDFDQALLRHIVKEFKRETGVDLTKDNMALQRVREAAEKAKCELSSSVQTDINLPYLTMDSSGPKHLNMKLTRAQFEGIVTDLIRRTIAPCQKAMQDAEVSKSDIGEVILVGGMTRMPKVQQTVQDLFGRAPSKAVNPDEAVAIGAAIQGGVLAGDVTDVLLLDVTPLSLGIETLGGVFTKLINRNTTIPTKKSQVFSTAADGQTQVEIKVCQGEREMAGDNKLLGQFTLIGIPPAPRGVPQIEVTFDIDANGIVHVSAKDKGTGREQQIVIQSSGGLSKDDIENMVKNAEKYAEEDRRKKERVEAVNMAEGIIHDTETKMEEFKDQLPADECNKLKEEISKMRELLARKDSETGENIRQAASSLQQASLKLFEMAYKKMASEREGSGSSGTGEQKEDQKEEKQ
# Sequence of UniProt Q8IWA5 (Q8IWA5 whole entry): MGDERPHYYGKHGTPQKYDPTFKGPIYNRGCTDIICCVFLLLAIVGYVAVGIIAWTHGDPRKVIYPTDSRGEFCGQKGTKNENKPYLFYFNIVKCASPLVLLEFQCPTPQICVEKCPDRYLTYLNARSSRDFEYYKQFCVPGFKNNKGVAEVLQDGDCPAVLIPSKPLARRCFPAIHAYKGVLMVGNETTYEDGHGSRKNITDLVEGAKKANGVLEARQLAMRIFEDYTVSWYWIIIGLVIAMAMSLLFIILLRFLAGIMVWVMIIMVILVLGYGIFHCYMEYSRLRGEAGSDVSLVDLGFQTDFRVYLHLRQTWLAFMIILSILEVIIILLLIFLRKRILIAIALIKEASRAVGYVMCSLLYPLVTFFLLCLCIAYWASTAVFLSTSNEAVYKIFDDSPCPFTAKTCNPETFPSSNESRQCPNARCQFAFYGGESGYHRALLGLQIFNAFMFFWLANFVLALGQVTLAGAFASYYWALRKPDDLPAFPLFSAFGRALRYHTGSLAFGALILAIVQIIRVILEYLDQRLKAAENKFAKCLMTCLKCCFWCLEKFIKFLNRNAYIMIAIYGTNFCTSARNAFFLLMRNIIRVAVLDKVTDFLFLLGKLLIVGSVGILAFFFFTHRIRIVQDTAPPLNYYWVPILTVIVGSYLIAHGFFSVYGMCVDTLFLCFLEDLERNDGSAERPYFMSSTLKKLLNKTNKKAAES
# Sequence of UniProt P11717 (P11717 whole entry): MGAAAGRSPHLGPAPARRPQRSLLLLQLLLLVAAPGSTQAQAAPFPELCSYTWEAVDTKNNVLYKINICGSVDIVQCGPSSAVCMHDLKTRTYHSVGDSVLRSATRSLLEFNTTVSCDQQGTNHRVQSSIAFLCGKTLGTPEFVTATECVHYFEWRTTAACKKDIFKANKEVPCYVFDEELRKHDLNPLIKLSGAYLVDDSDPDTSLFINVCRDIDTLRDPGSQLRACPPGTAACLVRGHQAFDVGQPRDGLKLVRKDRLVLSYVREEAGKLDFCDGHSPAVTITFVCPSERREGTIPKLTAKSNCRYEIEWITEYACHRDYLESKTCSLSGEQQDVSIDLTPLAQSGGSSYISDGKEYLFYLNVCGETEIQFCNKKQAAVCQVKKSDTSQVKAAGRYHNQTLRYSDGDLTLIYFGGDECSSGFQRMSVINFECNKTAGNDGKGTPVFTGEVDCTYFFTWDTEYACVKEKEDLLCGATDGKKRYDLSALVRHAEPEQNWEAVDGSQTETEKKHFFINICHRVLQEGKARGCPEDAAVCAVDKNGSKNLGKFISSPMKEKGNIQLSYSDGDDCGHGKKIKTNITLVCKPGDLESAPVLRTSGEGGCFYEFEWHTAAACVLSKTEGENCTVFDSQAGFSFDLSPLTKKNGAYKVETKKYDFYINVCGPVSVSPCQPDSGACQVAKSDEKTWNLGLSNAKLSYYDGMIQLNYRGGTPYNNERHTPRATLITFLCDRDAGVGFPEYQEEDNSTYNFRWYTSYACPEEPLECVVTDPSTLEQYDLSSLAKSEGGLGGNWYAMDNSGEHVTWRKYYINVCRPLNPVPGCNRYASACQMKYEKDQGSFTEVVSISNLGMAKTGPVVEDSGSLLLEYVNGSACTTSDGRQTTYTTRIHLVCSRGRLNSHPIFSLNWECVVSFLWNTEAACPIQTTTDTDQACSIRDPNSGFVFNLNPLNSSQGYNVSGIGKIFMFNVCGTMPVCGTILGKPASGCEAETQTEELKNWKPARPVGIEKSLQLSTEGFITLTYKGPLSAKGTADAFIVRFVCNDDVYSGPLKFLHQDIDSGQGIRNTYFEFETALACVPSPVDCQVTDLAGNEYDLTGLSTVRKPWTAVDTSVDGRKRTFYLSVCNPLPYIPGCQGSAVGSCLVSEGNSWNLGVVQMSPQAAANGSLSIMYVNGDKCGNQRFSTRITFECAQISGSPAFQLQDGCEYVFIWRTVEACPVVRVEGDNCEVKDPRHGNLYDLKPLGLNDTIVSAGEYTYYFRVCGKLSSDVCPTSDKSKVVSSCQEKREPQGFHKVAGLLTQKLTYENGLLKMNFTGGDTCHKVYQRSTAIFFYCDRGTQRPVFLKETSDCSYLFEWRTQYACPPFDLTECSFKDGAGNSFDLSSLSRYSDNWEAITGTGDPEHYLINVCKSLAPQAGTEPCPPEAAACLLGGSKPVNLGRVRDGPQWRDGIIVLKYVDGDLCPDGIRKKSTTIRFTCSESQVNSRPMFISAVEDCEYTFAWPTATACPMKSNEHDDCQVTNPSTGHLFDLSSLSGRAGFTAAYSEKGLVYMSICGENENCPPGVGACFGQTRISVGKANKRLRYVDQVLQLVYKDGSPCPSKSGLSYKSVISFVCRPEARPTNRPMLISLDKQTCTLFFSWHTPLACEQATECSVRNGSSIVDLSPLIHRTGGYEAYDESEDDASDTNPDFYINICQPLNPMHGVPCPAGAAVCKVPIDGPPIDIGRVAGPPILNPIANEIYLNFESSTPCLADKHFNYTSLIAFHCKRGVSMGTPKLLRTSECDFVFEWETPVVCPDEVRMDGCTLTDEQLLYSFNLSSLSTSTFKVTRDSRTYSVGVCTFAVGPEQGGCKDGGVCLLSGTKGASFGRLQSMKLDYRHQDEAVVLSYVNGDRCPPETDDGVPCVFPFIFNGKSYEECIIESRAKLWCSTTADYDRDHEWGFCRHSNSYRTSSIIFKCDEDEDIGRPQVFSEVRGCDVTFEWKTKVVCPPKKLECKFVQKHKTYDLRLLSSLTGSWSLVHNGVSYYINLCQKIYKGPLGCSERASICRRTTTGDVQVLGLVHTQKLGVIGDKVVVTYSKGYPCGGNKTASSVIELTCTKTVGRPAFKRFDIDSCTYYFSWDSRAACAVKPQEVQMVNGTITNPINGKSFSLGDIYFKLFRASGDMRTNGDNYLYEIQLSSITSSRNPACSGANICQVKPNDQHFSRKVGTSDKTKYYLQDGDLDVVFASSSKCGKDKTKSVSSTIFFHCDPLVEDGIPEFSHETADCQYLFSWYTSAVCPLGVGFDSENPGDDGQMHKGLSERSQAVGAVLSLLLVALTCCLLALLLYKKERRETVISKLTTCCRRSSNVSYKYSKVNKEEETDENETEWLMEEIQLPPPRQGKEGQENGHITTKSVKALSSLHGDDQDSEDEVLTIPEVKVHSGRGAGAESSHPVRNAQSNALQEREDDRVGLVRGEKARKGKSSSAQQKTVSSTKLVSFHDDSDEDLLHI
# Sequence of UniProt P04406 (P04406 whole entry, looked up): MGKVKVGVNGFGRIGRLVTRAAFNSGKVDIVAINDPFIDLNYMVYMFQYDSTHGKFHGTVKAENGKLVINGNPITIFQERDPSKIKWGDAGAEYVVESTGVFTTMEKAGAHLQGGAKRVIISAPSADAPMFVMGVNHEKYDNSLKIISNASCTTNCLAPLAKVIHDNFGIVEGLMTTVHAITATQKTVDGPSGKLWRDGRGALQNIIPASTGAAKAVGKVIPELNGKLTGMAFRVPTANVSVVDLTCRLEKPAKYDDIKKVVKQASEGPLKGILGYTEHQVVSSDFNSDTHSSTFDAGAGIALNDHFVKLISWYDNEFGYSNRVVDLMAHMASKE
# Sequence of UniProt P04792 (P04792 whole entry): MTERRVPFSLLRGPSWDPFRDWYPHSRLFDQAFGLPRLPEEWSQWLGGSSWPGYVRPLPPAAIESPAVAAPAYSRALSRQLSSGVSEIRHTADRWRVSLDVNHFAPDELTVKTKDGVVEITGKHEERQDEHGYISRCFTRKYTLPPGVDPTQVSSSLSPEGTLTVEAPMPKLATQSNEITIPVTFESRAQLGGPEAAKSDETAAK
row,Target,lysine labeling ratio R10:1
1,EDIL3 (lysine site: K290) (UniProt O43854),2.39 (inactive)
2,UniProt P05106 (lysine site: K98),1.59 (active)
3,UniProt Q86V81 (lysine site: K235),2.42 (inactive)
4,FOLR1 (lysine site: K46) (UniProt P15328),12.6 (inactive)
5,MAGT1 (lysine site: K66) (UniProt Q9H0U3),4.14 (inactive)
6,SLC44A2 (lysine site: K62) (UniProt Q8IWA5),2.64 (inactive)
7,TPM4 (lysine site: K13) (UniProt P67936),3.28 (inactive)
8,GAPDH (lysine site: K117) (UniProt P04406),3.17 (inactive)
9,HSPA5 (lysine site: K521) (UniProt P11021),1.53 (active)
10,UniProt P16144 (lysine site: K388),0.94 (active)
11,Q95604 (lysine site: K145) (UniProt P10321),2.39 (inactive)
12,IGF2R (lysine site: K2197) (UniProt P11717),8.12 (inactive)
13,HSPA5 (lysine site: K353) (UniProt P11021),3.4 (inactive)
14,LDHB (lysine site: K156) (UniProt P07195),6.77 (inactive)
15,NRP1 (lysine site: K504) (UniProt O14786),6.03 (inactive)
16,HSPD1 (lysine site: K469) (UniProt P10809),4.7 (inactive)
17,HNRNPA1 (lysine site: K166) (UniProt P09651),7.94 (inactive)
18,SPTAN1 (lysine site: K825) (UniProt Q13813),4.08 (inactive)
19,CLU (lysine site: K62) (UniProt P10909),1.13 (active)
20,UniProt Q9UII2 (lysine site: K90),6.67 (inactive)

row,Target,lysine labeling ratio R10:1
1,COL5A1 (lysine site: K605) (UniProt P20908),2.05 (inactive)
2,HSPA8 (lysine site: K71) (UniProt P11142),2.62 (inactive)
3,FLOT1 (lysine site: K285) (UniProt O75955),1.67 (active)
4,UniProt P62244 (lysine site: K88),1.79 (active)
5,CYB5R3 (lysine site: K42) (UniProt P00387),3.81 (inactive)
6,CELSR2 (lysine site: K2183) (UniProt Q9HCU4),4.05 (inactive)
7,HSPB1 (lysine site: K123) (UniProt P04792),2.35 (inactive)
8,P4HB (lysine site: K81) (UniProt P07237),6.39 (inactive)
9,EEF2 (lysine site: K42) (UniProt P13639),1.82 (active)
10,UniProt Q15149 (lysine site: K3237),1.17 (active)
11,HSPA9 (lysine site: K76) (UniProt P38646),3.36 (inactive)
12,ROBO1 (lysine site: K304) (UniProt Q9Y6N7),3.14 (inactive)
13,PTPRF (lysine site: K612) (UniProt P10586),4.74 (inactive)
14,SAFB2 (lysine site: K829) (UniProt Q14151),1.92 (active)
15,S100A10 (lysine site: K57) (UniProt P60903),2.66 (inactive)
16,MSLN (lysine site: K559) (UniProt Q13421),2.61 (inactive)
17,UniProt Q15149 (lysine site: K1626),2.37 (inactive)
18,WNT5A (lysine site: K208) (UniProt P41221),2.67 (inactive)
19,HSPA9 (lysine site: K394) (UniProt P38646),3.32 (inactive)
20,UniProt P55072 (lysine site: K148),5.57 (inactive)
